Screening data (PubChem BioAssay)
This is a sample that favours compounds with a hit; in the whole collection about 12% have one here.
BAZ2B inh: blocks human BAZ2B | Potency, µM (highest dose often 114 µM), usual class: inhibitors | AlphaScreen BAZ2B-H3K14Ac peptide displacement | Q9UIF8 | 360,000 tested, 4.4% active; further: nearly all actives have a fitted effect of over 60% in size
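AlphaScreen displacement: compounds (up to 110uM) incubated 30 min at room temperature with a preformed 50 nM BAZ2B/50 nM biotinylated H3K14Ac peptide complex in PBS pH 7.4 with Tween-20. Donor and acceptor beads at 10 ug/mL final added, 20 min light-protected before reading.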
JMJD2A Tudor: JMJD2A Tudor domain (human) inhibition; Potency, µM (highest dose often 114 µM), actives largely listed as inhibitors; 390,000 tested, 4.4% active; AlphaScreen JMJD2A-Tudor / H3K4me3 peptide binding; AID 504339; further: nearly all actives have a fitted effect of over 50% in size
HP1b chromo inh: blocks HP1-beta chromodomain binding to methylated histone tails | P83916 | AlphaScreen HP1-beta / biotin-H3K9me3 peptide binding | Potency, µM (titrated, usually from 114 µM), actives largely listed as inhibitors | 390,000 tested, 0.56% active | AID 540317; further: nearly all actives have a fitted effect of over 70% in size
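Compound inhibition of the preformed complex between 50 nM HP1-beta and 50 nM biotinylated H3K9me3 peptide was read by AlphaScreen. Buffer was PBS pH 7.4 with 0.01% Tween-20. Incubations ran 30 min at room temperature, with 10 ug/mL donor/acceptor beads.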
G9a inh: inhibitors of human histone lysine methyltransferase G9a | Q96KQ7 | G9a H3K9 monomethylation, AlphaScreen, 2 h | Potency, µM (titrated, usually from 102 µM), most hits filed as inhibitors | 350,000 tested, 8.8% active | AID 504332; further: nearly all actives have a fitted effect of over 75% in size
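Signal arises when biotinylated H3K9 peptide, once monomethylated, bridges streptavidin donor and antibody-captured acceptor beads. Enzyme at 20 nM was preincubated 15 min with test compounds; peptide 500 nM and SAM 20 uM then reacted for 2 h.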
L3MBTL1 inh: inhibitors of human L3MBTL1; Q9Y468; AlphaScreen L3MBTL1–H3K9me1 peptide binding; Potency, µM (series often up to 57.1 µM), actives largely listed as inhibitors; 230,000 tested, 0.66% active; AID 485360; further: nearly all actives have a fitted effect of over 60% in size
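First, the protein-peptide complex forms for 30 min at room temperature (L3MBTL1 50 nM, biotinylated H3K9me1 peptide 75 nM). Next, compounds are pin-transferred and incubated 30 min. Finally, AlphaScreen beads are added and read after 30 min.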
Sfp inh: blocks B. subtilis Sfp PPTase activity. Q9F4F7. Biochemical Sfp PPTase activity, qHTS. Potency, µM, hits mostly inhibitors. 310,000 tested, 3.5% active. AID 1490;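 further: the enzyme is Sfp with the accession as filed and its product quenches rhodamine fluorescence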
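Sfp 15 nM + cpd, 15 min RT; start w/ rhodamine-CoA 5 uM, BHQ-2-YbbR 12.5 uM (final); 50 mM Hepes pH 7.6, 10 mM MgCl2, 0.01% NP-40, 0.01% BSA; read 525/598 nm at 0 and 30 min.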
Hits are given with their value; n = inactive; u = inconclusive; x = not tested or not shown; ! = not active in a repeat; [ ] = remark or other dose. The call rests on the fitted dose curve; in most records, active means well fitted curve in the direction sought with a large enough effect; inconclusive means small, poorly fitted or top-dose-only effect, or another doubt; inactive means no such curve, though single readings can be large; an effect the other way counts as inactive or inconclusive.

SMILES	BAZ2B inh	JMJD2A Tudor	HP1b chromo inh	G9a inh	L3MBTL1 inh	Sfp inh
S=c1[nH]c2ccccc2s1	x	x	x	11µM	x	n
CN1CCN(c2ncc3nc(CCc4ccccc4)c(=O)n(C4CC4)c3n2)CC1	x	x	x	n[0.501 µM]	x	n
COc1cccc(-c2cc(=O)c3cc(NC(=O)c4ccc(Cl)cc4)ccc3[nH]2)c1	n	n	n	50µM	n	n
Cc1cc(NC(=O)c2cc(-c3ccc(Br)cc3)on2)nn1Cc1ccc(Cl)cc1	n	n	n	n	x	x
Cn1c(=O)c2c(nc(Br)n2C/C=N/NC(N)=S)n(C)c1=O	n	n	n	x	n	50.1µM
CCOc1ccc(C2C(C(=O)Nc3ccc(C)cc3C)=C(C)Nc3c(C(=O)Nc4ccc(C)cc4)cnn32)cc1OC (stereo not given)	n	n	n	u	x	x
O=c1c(C(c2ccc(F)cc2)c2c(O)nc3n(c2=O)CCCS3)c(O)nc2n1CCCS2	n	n	n	50.1µM	n	n
N#Cc1ccc[n+](CC(=O)c2ccc(NC(=O)c3ccccc3)cc2)c1	n	n	n	45µM	n	n
CC(CN1CCN(C/C=C/c2ccccc2)CC1)c1ccccc1 (stereo not given)	u	12.6µM	n	n[0.501 µM]	n[2.29 µM]	n
CCOc1ccc(CCNC(=O)Cn2nc(CC)n3c(cc4ccccc43)c2=O)cc1	n	n	n	n	x	x
CCCNC(=O)Cn1sc2nc(C)cc(C)c2c1=O	50µM	3.2µM	u	x	x	1.8µM
COc1ccc(-c2ccc(C3C(C#N)=C(N)Oc4n[nH]c(C)c43)o2)cc1 (stereo not given)	50µM	u	n	u	n	n
COc1ccc(-c2c(C#N)c(N)nc3c2CCCCCC3)cc1OC	n	n	n	n	x	n
O=C(Cn1nc(C(=O)O)c2ccccc2c1=O)NCC1CCCO1 (stereo not given)	n	n	n	70.8µM	n	n
O=C(Nc1nnc(S(=O)(=O)N2CCCCCC2)s1)c1ccccc1Br	14µM!	13µM!	n	10µM	n	n
CCc1[nH]c(=S)c(C#N)c(-c2ccccc2)c1C(=O)OC	n	u	n	16µM	n	n
O=C(NCCn1cc(SCc2ccc(Cl)cc2)c2ccccc21)c1cccs1	n	n	n	n	x	x
Cc1ccc(-c2cc3c(n2-c2ccc(F)cc2)CC(C)(C)CC3=O)cc1	n	n	n	n	x	x
CC(=O)C1=C(C)OC(N)=C(C#N)C1c1cccc([N+](=O)[O-])c1 (stereo not given)	n	n[11.4 µM]	n	45µM	n	n
CN(C)CCCOc1ccc(C(C)(C)c2ccccc2)cc1	50µM	1.6µM	u	u	x	n
CC1CCCC(C)N1S(=O)(=O)c1ccc(Cl)cc1 (stereo not given)	n	n	n	n	n	n
CC1CCC(C(C)C)C(OC(=O)COC(=O)c2cc(O)ccc2N)C1 (stereo not given)	u	u	n	10µM	n	n
COc1ccccc1NC(=O)C1=C(C)NC(=O)NC1c1ccc(C)cc1 (stereo not given)	n	n	n	n	n	n
CCCCN(CC)C(=O)CCNS(=O)(=O)c1ccc2c(c1)c(=O)n(C)c(=O)n2C	n	n	n	n	x	x
CCOC(=O)c1ccc(S(=O)(=O)N2CCN(CC(O)COc3cccc(C(C)=O)c3)CC2)cc1 (stereo not given)	79µM	18µM	n	n	x	n
SMILES	BAZ2B inh	JMJD2A Tudor	HP1b chromo inh	G9a inh	L3MBTL1 inh	Sfp inh
NC(=O)C(CC(=O)O)NC(=O)[C@@H]1CCOc2c(I)cc([N+](=O)[O-])cc2C(=O)N[C@@H](CCC(=O)O)C(=O)N[C@@H](CO)C(=O)N1 (stereo not given in full)	u	u	n	7.94µM	n	n
COC(=O)C1=C(C(=O)OC)[C@@H]2N(C)c3ccc(OC)cc3[C@@]23C[C@@H](C(=O)OC)N(C(C)=O)C3=N1	x	x	x	x	x	n
CSCCC(NS(=O)(=O)c1ccc2c(c1)oc(=O)n2C)C(=O)N1CCN(c2cc(C)ccc2C)CC1 (stereo not given)	n	n	n	n	x	x
CC(/C=N/NC(=O)c1cccnc1)=C\c1ccco1	n	n	n	n[12.7 µM]	x	n
Cc1c(C(c2cccc([N+](=O)[O-])c2O)c2c(C)n(C)n(-c3ccccc3)c2=O)c(=O)n(-c2ccccc2)n1C	n	n	n	n[12.7 µM]	n	n
C=CCc1ccccc1OC[C@H](O)CNC(C)C	x	x	x	n[21.5 µM]	x	n
CCc1c(CN2CCN(c3cccc(C)c3)C(C)C2)csc1C (stereo not given)	u	u	n	n	x	x
CCC1=C2CC[C@H]3C(=O)N(c4ccccc4)C(=O)[C@H]3[C@H]2[C@@]2(Cc3ccccc3)C(=NCc3ccccc3)OC(=O)N2C1=O	x	x	x	x	x	n
Cc1onc(-c2ccccc2Cl)c1C(=O)NC(=S)Nc1ccccc1C(N)=O	n	n	n	u	n	50.1µM
CC(=O)N1CCc2c(sc(NC(=O)C3COc4ccccc4O3)c2C(N)=O)C1 (stereo not given)	n	n	n	x	x	32µM
COc1cccc(-c2nn(-c3ccccc3)cc2C(=O)NCC(=O)O)c1	n	n	n	50µM	n	n
NC(=O)CC(NC(=O)c1ccccc1)c1ccc(NCCN2CCOCC2)c([N+](=O)[O-])c1 (stereo not given)	n	n	n	70.8µM	n	n
CN(c1ccc([N+](=O)[O-])cc1C(N)=O)C1CCCCC1	79µM	n	n	n	n	n
O=C1c2ccccc2C(=O)N1c1nc(-c2cccs2)cs1	n	n	n	n	n	25.1µM
COc1ccc(C(=O)Nc2nnc(SCc3cc(=O)n4cccc(C)c4n3)s2)cc1	n	n	n	n	x	x
